Results published in PubChem BioAssay AID525 (The Scripps Research Institute Molecular Screening Center, 2006).
Screen size: about 65,000 compounds; about 360 (0.55%) were called active.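 How the source made its calls: active means inhibition above the mean inhibition of all tested compounds plus 3 SD (cut at about 48% in these data); inactive means the rest.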 Only a selection was taken, and actives are over-represented in it overall.

These compounds were tested against Steroidogenic factor 1 (Homo sapiens) (UniProt Q13285) (assay: inhibitors of human SF-1, primary screen, cell-based, CHO-K1, Gal4-SF-1 LBD, luciferase luminescence (AID 525;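 further: 0% = SF-1 transfected cells with DMSO and 100% = mock-transfected cells lacking SF-1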)). Settings: CHO-K1 Gal4-SF-1 LBD luciferase reporter; at 10 µM; active compounds read high.
Chain of Steroidogenic factor 1 (Homo sapiens) (Q13285 whole entry, looked up, the tested form may be a part): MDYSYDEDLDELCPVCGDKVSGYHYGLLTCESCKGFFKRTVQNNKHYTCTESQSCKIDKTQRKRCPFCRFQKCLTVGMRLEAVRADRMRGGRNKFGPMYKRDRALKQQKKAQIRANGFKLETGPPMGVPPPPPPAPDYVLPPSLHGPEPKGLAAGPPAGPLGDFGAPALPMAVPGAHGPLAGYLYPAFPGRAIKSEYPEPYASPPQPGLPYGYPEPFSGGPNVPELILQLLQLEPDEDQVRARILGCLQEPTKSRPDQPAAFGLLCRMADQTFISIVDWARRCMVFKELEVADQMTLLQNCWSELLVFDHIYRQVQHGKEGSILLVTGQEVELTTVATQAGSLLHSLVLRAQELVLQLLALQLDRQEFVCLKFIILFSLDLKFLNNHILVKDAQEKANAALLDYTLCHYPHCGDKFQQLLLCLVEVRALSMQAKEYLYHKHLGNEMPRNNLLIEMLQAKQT

Structure (SMILES)	inhibition
CCN(c1ccccc1)S(=O)(=O)c1ccc(N)cc1	-8.5% (inactive)
COc1ccc(CCNC(=O)CN2CCC(n3nnc4cc(F)ccc43)CC2)cc1OC	-4.4% (inactive)
CCc1ccc2oc(-c3ccc(N)cc3)nc2c1	50.8% (active)
CCOC(=O)CNC(=O)CSc1nnc(-c2cccc(OC)c2)n1CC	12.5% (inactive)
CCOC(=O)C1=C(C)NC(C)=C(C(=O)OCC)C1c1ccccn1	6.7% (inactive)
CCOC(=O)Cc1csc(NC(=O)C(C)(C)C)n1	-20.2% (inactive)
CCC(C(=O)NC1CCCC1)N(C(=O)c1snc(C(N)=O)c1N)c1ccc2c(c1)OCCO2 (stereo not drawn)	-2.2% (inactive)
CCOC(=O)C1=C(C)N=c2s/c(=C\C(=O)OC)c(=O)n2C1c1ccc(OC)cc1 (stereo not drawn)	-6.9% (inactive)
CCn1c(CSc2nncn2-c2ccc(OC)cc2)nc2cc(S(=O)(=O)N(C)C)ccc21	-10.1% (inactive)
Cc1ccc(C(=O)Nc2nnc(-c3cccs3)s2)cc1C	-80.9% (inactive)
CCOC(=O)c1ccc(-c2ccc(C(=O)Nc3cccnc3)o2)cc1	-51.3% (inactive)
CCOC(=O)N1CCN(CC(=O)Nc2cc(C)nn2-c2nc3ccccc3s2)CC1	-0.5% (inactive)
COC(=O)c1c(NC(=O)c2cccs2)sc2c1CCCC2	-28.2% (inactive)
CC1CCCCN1S(=O)(=O)c1ccc(C(=O)Nc2nnc(-c3cccs3)o2)cc1 (stereo not drawn)	49.4% (active)
CCOc1cc(C(=S)N2CCOCC2)ccc1O	3.9% (inactive)
CN(C(=O)c1ccccn1)c1nnc(-c2ccccn2)s1	-56.6% (inactive)
O=C(CN1CCN(c2ccccn2)CC1)NCc1cccs1	-7.1% (inactive)
C=CCN(c1ccc(C(N)=O)cc1)S(C)(=O)=O	-14.5% (inactive)
Cc1cc(NC(=O)c2cc(-c3cccs3)on2)nn1Cc1ccc(Cl)cc1	2.7% (inactive)
CCOC(=O)N1CCN(C(=O)C2CCN(c3ncnc4c3sc3cccc(F)c34)CC2)CC1	55.2% (active)
COc1ccc2c(c1)CCc1c(C(=O)N3CCCC3)noc1-2	-55.3% (inactive)
Clc1cccc(Cl)c1Cn1nnc(-c2cccs2)n1	-50.8% (inactive)
CCOC(=O)N1CCN(C(=O)C2CCCN(c3ncnc4c3sc3cccc(F)c34)C2)CC1 (stereo not drawn)	2.8% (inactive)
O=C(NCCCN1CCN(C2CCCCC2)CC1)Nc1ccccc1C(F)(F)F	-13.5% (inactive)
CCS(=O)(=O)N1CCC(C(=O)N2CCN(c3ccccc3)CC2)CC1	0.7% (inactive)
COc1ccc(OC)c(CNC(=O)C2CCCN(c3nc4ccccc4o3)C2)c1 (stereo not drawn)	9.1% (inactive)
CCOC(=O)[C@H]1CCC[C@@H](NS(=O)(=O)c2ccc(NC(C)=O)cc2)C1	-18.3% (inactive)
CCOc1cccc(NC(=O)CC#N)c1	-9.5% (inactive)
